Source: PubChem BioAssay (Tox21)
“And” between values parts separate entries of the source, which are not always exact repeats. Equal entries are not always repeated. Results filed as inconclusive are left out. The source made the active and inactive calls. The call rests on the fitted dose curve; in most records, active means well fitted curve in the direction sought with a large enough effect in the repeat runs; inconclusive means weak or mixed curves; inactive means no such curve, though single readings can be large; an effect the other way counts as inactive or inconclusive.

Assays:
[1] = A CellTox Green Cytotoxicity Assay to monitor cytotoxicity in HEK293 cells - 40 hour (AID 1224871); further: nearly all actives have a fitted effect of over 45% in size
Summary of the method: (§1)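 Fluorescence from a DNA-binding dye excluded by viable cells was measured repeatedly in the same HEK293 wells (600 cells/well) during continuous compound exposure at 37 C. Each assay gives one read point: 0, 8, 16, 24, 32 or 40 h.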

[2] = qHTS RealTime-Glo MT Cell Viability Assay in HEK293 cells - 16 hour (AID 1224872); further: top concentration of the series differs between compounds; nearly all actives have a fitted effect of over 50% in size
Summary of the method: (§2)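 HEK293 cells were seeded at 600 cells/well together with NanoLuc luciferase and cell-permeant prosubstrate, preincubated 5 h at 37 C/5% CO2, then given compound in DMSO by pintool. Luminescence from viable-cell prosubstrate reduction was read repeatedly over 40 h.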

[3] = qHTS RealTime-Glo MT Cell Viability Assay in HepG2 cells - 8 hour (AID 1224873); further: nearly all actives have a fitted effect of over 55% in size
Summary of the method: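 HepG2 cells (600/well) mixed with RealTime-Glo MT reagent, settled 5 h at 37 C/5% CO2 before compound addition. Nonlytic NanoLuc luminescence from viable-cell prosubstrate reduction read repeatedly during 40 h treatment at 37 C.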

[4] = qHTS RealTime-Glo MT Cell Viability Assay in HEK293 cells - 40 hour (AID 1224874); settings: RealTime-Glo luminescence; max response: active compounds read low; further: nearly all actives have a fitted effect of over 50% in size
Summary of the method: (§3)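 Luminescence, which tracks viable cell number through reduction of the prosubstrate to a NanoLuc substrate, was read over continuous 37 C culture. Cells (600/well) were premixed with reagent and rested 5 h before 23 nL of compound in DMSO was pinned.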

[5] = A CellTox Green Cytotoxicity Assay to monitor cytotoxicity in HEK293 cells - 24 hour (AID 1224875); further: series mostly up to about 77 µM; nearly all actives have a fitted effect of over 45% in size
Summary of the method: as §1

[6] = A CellTox Green Cytotoxicity Assay to monitor cytotoxicity in HepG2 cells - 16 hour (AID 1224876); further: nearly all actives have a fitted effect of over 45% in size
Summary of the method: (§4)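 Real-time cytotoxicity: fluorescence of a cell-impermeant cyanine dye binding DNA of dead HepG2 cells, measured repeatedly (0–40 h) during compound exposure at 37 C. Cells seeded 600/well with reagent, dosed after 5 h.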

[7] = qHTS RealTime-Glo MT Cell Viability Assay in HepG2 cells - 32 hour (AID 1224877); further: nearly all actives have a fitted effect of over 55% in size
Summary of the method: (§5)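 HepG2 cells were seeded at 600 cells/well together with NanoLuc luciferase and a cell-permeant prosubstrate, preincubated 5 h at 37 C/5% CO2, then pin-dosed with compounds in DMSO. Nonlytic luminescence from viable cells was read at each time point.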

[8] = A CellTox Green Cytotoxicity Assay to monitor cytotoxicity in HepG2 cells - 24 hour (AID 1224878); further: nearly all actives have a fitted effect of over 45% in size
Summary of the method: as §4

[9] = A CellTox Green Cytotoxicity Assay to monitor cytotoxicity in HepG2 cells - 40 hour (AID 1224879); further: nearly all actives have a fitted effect of over 40% in size
Summary of the method: as §4

[10] = qHTS RealTime-Glo MT Cell Viability Assay in HEK293 cells - 0 hour (AID 1224880)
Summary of the method: as §3

[11] = A CellTox Green Cytotoxicity Assay to monitor cytotoxicity in HepG2 cells - 0 hour (AID 1224882); further: nearly all actives have a fitted effect of over 35% in size
Summary of the method: as §4

[12] = A CellTox Green Cytotoxicity Assay to monitor cytotoxicity in HepG2 cells - 32 hour (AID 1224883); further: nearly all actives have a fitted effect of over 50% in size
Summary of the method: as §4

[13] = A CellTox Green Cytotoxicity Assay to monitor cytotoxicity in HEK293 cells - 8 hour (AID 1224884); further: nearly all actives have a fitted effect of over 35% in size
Summary of the method: as §1

[14] = qHTS RealTime-Glo MT Cell Viability Assay in HepG2 cells - 16 hour (AID 1224885); further: nearly all actives have a fitted effect of over 50% in size
Summary of the method: as §5

[15] = qHTS RealTime-Glo MT Cell Viability Assay in HEK293 cells - 24 hour (AID 1224886)
Summary of the method: as §2

[16] = qHTS RealTime-Glo MT Cell Viability Assay in HEK293 cells - 8 hour (AID 1224887)
Summary of the method: as §3

[17] = A CellTox Green Cytotoxicity Assay to monitor cytotoxicity in HEK293 cells - 16 hour (AID 1224888); further: nearly all actives have a fitted effect of over 35% in size
Summary of the method: as §1

[18] = qHTS RealTime-Glo MT Cell Viability Assay in HepG2 cells - 0 hour (AID 1224889); further: nearly all actives have a fitted effect of over 50% in size
Summary of the method: as §5

[19] = A CellTox Green Cytotoxicity Assay to monitor cytotoxicity in HepG2 cells - 8 hour (AID 1224890); further: nearly all actives have a fitted effect of over 45% in size
Summary of the method: as §4

[20] = A CellTox Green Cytotoxicity Assay to monitor cytotoxicity in HEK293 cells - 32 hour (AID 1224881); further: nearly all actives have a fitted effect of over 40% in size
Summary of the method: as §1
On the % scale 0 is the no-effect control and ±100 the full control effect.

O=C1CCCCCCCCCCC1
inactive: Potency [1] | Potency [2] | Potency [3] | max response [4] -9.58% and -0.296% | Potency [5] | Potency [6] | Potency [7] | Potency [8] | Potency [9] | Potency [10] | Potency [11] | Potency [12] | Potency [13] | Potency [14] | Potency [15] | Potency [16] | Potency [17] | Potency [18] | Potency [19]

CCCCCCCCC(=O)O
inactive: Potency [1] | Potency [2] | Potency [3] | max response [4] 1.64% and 2.96% | Potency [5] | Potency [6] | Potency [7] | Potency [8] | Potency [9] | Potency [10] | Potency [20] | Potency [11] | Potency [12] | Potency [13] | Potency [14] | Potency [15] | Potency [17] | Potency [18] | Potency [19]

CC(=O)OC[C@H]1O[C@@](COC(C)=O)(O[C@H]2O[C@H](COC(C)=O)[C@@H](OC(C)=O)[C@H](OC(C)=O)[C@H]2OC(C)=O)[C@@H](OC(C)=O)[C@@H]1OC(C)=O
inactive: Potency [1] | Potency [2] | Potency [3] | max response [4] -0.774% and 5.83% | Potency [5] | Potency [6] | Potency [7] | Potency [8] | Potency [9] | Potency [10] | Potency [20] | Potency [11] | Potency [12] | Potency [13] | Potency [14] | Potency [15] | Potency [17] | Potency [18] | Potency [19]

CC(C)=CCC/C(C)=C/C=O
inactive: Potency [1] | Potency [2] | Potency [3] | max response [4] 4.59% and 11.5% | Potency [5] | Potency [6] | Potency [7] | Potency [8] | Potency [9] | Potency [10] | Potency [20] | Potency [11] | Potency [12] | Potency [13] | Potency [14] | Potency [15] | Potency [17] | Potency [18] | Potency [19]

OB(O)O
inactive: Potency [1] | Potency [2] | Potency [3] | max response [4] 1.85% and 3.92% | Potency [5] | Potency [6] | Potency [7] | Potency [8] | Potency [9] | Potency [10] | Potency [20] | Potency [11] | Potency [12] | Potency [13] | Potency [14] | Potency [15] | Potency [17] | Potency [18] | Potency [19]

COc1ccccc1[N+](=O)[O-]
inactive: Potency [1] | Potency [2] | Potency [3] | max response [4] 3.8% and 3.66% | Potency [5] | Potency [6] | Potency [7] | Potency [8] | Potency [9] | Potency [10] | Potency [20] | Potency [11] | Potency [12] | Potency [13] | Potency [14] | Potency [15] | Potency [17] | Potency [18] | Potency [19]

O=Cc1ccc(CO)o1
inactive: Potency [1] | Potency [2] | Potency [3] | max response [4] -0.203% and -12.4% | Potency [5] | Potency [6] | Potency [7] | Potency [8] | Potency [9] | Potency [10] | Potency [20] | Potency [11] | Potency [12] | Potency [13] | Potency [14] | Potency [15] | Potency [17] | Potency [18] | Potency [19]

OC[C@H]1O[C@@H](Oc2ccc(O)cc2)[C@H](O)[C@@H](O)[C@@H]1O
inactive: Potency [1] | Potency [2] | Potency [3] | max response [4] 3.45% and 3.98% | Potency [5] | Potency [6] | Potency [7] | Potency [8] | Potency [9] | Potency [10] | Potency [20] | Potency [11] | Potency [12] | Potency [13] | Potency [14] | Potency [15] | Potency [17] | Potency [18] | Potency [19]
